# According to PubChem BioAssay:
# Several values for one entry are separate records, joined by “and”; a condition that tells them apart may be missing. Equal entries are not always repeated. For part of these data: Results with a measured potency or affinity are listed apart. Some compounds were tested as several samples or in several runs, with calls that do not always agree. Activity calls are given as the source filed them.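 Rule for the calls, unless noted: active = compounds killing one labelled cell type while sparing the other, by normalised counts and ratio limits, not self-fluorescent; inactive = the rest.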
# Assays:
# [1] = blockers of polyQ-driven CASP3 activation – cell-based (AID 1583); conditions: polyglutamine-induced caspase-3 activation, cell assay; stronger effect = higher value;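 tested at 10 µM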
# [2] = yeast 75Q aggregation reduction – 75Q-TubU reporter (AID 1593); conditions: Yeast 75Q polyglutamine aggregation reporter
# [3] = restoration of touch response, mutant HTT neurons – whole organism, C. elegans mechanosensory neurons, N-terminal huntingtin (AID 1599); conditions: C. elegans polyQ-huntingtin mechanosensory neurons, stronger effect = higher value
# [4] = blockers of cytochrome c efflux from mitochondria – biochemical, purified mitochondria (AID 1603); conditions: stronger effect = lower value;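 note: mouse liver mitochondria challenged with calcium chloride; signal normalized to the plate average as 100%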
# [5] = polyglutamine aggregate formation blockers (AID 1604); conditions: polyglutamine-induced protein aggregation inhibition assay; stronger effect = higher value; tested at 2.5 µM
# [6] = glutamate transport activators, MN-1 cells, MN-1 cell line (AID 1612); conditions: MN-1 motor neuron cells, stronger effect = higher value;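 note: tested at 1 µM final; 0% = mean of DMSO vehicle wells on each plate; positive means more glutamate uptake than control and negative means less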
# [7] = GFP-Q80 aggregate reduction, neuronal-like cells, cell-based, NGF-treated PC12, GFPQ80 (AID 1614); conditions: PC12 NGF-treated GFP-polyQ80 inclusion reduction;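 note: lower means fewer inclusions and 0 means no inclusions at all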
# [8] = 75Q-TubH aggregate inhibition, S. cerevisiae, yeast (AID 1616); conditions: S. cerevisiae 75Q-TubH polyglutamine aggregation suppression; stronger effect = higher value
# [9] = P. berghei load reduction in hepatocytes – cell-based, HepG2, luciferase luminescence, HepG2 viability, primary screen (AID 624349; in the data active = parasite load remaining mostly below about 12%, no sharp cut-off; inactive = mostly above about 10%;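 note: 100% = mean of DMSO negative control wells on the same plate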); conditions: P. berghei liver stage in HepG2, luciferase luminescence, concentration not given here; parasite load remaining: stronger effect = lower value; viability: measured here: HepG2 viability without parasites
# [10] = biological target: 6-phosphogluconate dehydrogenase, decarboxylating (Homo sapiens) (UniProt P52209); assay: inhibition of human phosphogluconate dehydrogenase – biochemical, recombinant enzyme, NADPH absorbance, primary screen (AID 1159550;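 active = at least 20% inhibition of 6-phosphogluconate dehydrogenase activity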); conditions: recombinant 6PGD, NADPH absorbance 341 nm; at 10 µM; stronger effect = higher value
# Chain of 6-phosphogluconate dehydrogenase, decarboxylating (Homo sapiens) (P52209 whole entry, looked up): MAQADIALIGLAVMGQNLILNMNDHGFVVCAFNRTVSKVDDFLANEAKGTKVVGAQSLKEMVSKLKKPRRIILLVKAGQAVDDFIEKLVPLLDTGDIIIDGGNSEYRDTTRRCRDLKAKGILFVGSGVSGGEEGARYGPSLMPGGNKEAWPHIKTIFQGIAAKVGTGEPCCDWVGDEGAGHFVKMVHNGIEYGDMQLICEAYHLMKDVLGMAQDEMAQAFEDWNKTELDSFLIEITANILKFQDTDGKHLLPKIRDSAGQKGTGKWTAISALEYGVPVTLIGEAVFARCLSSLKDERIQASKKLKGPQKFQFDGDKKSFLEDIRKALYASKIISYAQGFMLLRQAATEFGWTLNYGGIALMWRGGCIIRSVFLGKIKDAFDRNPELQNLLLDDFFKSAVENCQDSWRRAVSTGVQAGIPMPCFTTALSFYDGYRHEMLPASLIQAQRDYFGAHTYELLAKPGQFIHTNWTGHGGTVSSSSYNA
# [11] = EMT-state selective cytotoxicity in co-culture – imaging, PC-3E GFP, TEM4-18 mCherry, primary screen (AID 1345086); conditions: PC-3E GFP / TEM4-18 mCherry co-culture, imaging cell counts, at 1 µM; for red/green cell ratio (normalised): actives lie on both sides, counts scaled to control wells, 1 = unselective;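 for all read-outs here: cells exposed to compound for 72 h before imaging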;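 for red/green cell ratio (normalised): normalised mesenchymal count divided by normalised epithelial count so high means epithelial killing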
# [12] = viability loss with induced miR-34 in A549 – imaging, A549 dox-inducible miR-34, nuclei and caspase counts, primary screen (AID 1347080;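 active = compounds whose cell count with miR-34 switched on is under 0.7 times the count with it off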); conditions: A549 miR-34 inducible, Hoechst nuclei count, 48 h
# [13] = biological target: NAD(+) hydrolase SARM1 (Homo sapiens) (UniProt Q6SZW1); assay: blocking NAD cleavage by SARM1 SAM-TIR – cell lysate, NAD-Glo luminescence (AID 1508614;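 active = compound whose remaining NAD level is above about 45 nM, limit read from the data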;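 note: higher remaining NAD means stronger inhibition of SARM1 NADase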); conditions: SAM-TIR HEK293T lysate NADase, at 1 µM, stronger effect = higher value
# Chain of NAD(+) hydrolase SARM1 (Homo sapiens) (Q6SZW1 whole entry, looked up, the tested form may be a part): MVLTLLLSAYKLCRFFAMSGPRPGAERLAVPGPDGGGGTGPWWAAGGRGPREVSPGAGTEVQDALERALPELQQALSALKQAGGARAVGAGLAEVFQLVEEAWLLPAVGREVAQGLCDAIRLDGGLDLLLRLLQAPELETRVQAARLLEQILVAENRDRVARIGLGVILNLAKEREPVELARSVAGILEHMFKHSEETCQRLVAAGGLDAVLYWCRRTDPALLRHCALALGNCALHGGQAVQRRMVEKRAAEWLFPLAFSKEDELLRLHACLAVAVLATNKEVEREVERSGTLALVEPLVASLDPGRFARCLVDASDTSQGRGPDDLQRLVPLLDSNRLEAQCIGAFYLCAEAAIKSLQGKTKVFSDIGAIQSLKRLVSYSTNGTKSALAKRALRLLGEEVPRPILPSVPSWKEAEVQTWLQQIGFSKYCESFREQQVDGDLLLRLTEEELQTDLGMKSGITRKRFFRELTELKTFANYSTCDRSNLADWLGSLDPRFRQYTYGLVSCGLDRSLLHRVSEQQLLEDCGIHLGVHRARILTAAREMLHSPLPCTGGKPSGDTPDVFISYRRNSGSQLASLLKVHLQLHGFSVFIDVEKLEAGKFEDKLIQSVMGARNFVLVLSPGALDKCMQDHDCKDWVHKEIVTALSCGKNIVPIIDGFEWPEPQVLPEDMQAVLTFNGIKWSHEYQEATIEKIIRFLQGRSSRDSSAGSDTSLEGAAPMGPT
# [14] = biological target: Mitogen-activated protein kinase 7 (Homo sapiens) (UniProt Q13164); assay: Gal4-ERK5 driven luciferase induction – cell-based, HTS, primary screen (AID 1508626;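 active = luciferase signal above three times the same-plate solvent-only control wells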;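 note: luciferase driven by Gal4-ERK5 fusion binding five Gal4 sites before minimal TATA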); conditions: HeLa Gal4-ERK5 transactivation, 18 h, at 5 µM, stronger effect = higher value
# Chain of Mitogen-activated protein kinase 7 (Homo sapiens) (Q13164 whole entry, looked up, the tested form may be a part): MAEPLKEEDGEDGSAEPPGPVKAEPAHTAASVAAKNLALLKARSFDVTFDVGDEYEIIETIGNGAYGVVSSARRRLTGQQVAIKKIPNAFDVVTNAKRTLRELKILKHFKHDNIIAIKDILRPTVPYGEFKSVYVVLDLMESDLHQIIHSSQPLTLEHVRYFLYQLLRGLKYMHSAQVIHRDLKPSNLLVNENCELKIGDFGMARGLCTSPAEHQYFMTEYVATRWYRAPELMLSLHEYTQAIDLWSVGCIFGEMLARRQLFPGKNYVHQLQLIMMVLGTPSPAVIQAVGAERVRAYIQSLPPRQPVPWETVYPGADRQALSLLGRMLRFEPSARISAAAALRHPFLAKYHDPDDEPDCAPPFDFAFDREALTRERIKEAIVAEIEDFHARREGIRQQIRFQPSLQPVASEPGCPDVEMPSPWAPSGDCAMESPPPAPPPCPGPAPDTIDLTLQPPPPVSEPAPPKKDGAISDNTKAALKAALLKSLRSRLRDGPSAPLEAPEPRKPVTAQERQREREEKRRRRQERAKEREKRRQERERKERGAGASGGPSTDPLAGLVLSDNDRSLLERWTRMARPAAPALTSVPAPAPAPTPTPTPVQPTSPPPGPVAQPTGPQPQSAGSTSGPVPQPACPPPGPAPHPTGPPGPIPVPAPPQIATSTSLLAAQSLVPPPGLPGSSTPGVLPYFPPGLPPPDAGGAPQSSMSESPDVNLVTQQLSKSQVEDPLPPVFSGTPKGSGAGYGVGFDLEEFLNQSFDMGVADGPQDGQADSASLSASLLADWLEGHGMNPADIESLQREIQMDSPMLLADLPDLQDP
# [15] = compounds altering circadian rhythm period length – cell-based, LOPAC library, luminescence reporter (AID 2774; call rule not given here;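 note: values are relative to mean of DMSO wells on each plate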); conditions: circadian reporter cells, at 7 µM, actives lie on both sides
# [16] = compounds altering viability of human ES cells (AID 493140; call rule not given here;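 note: cells exposed to compounds for four days before counting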); conditions: human embryonic stem cell survival screen; stronger effect = higher value
# [17] = blockers of cellular phospholipid synthesis – cell-based, LOPAC library, screen 4, primary screen (AID 1347384; call rule not given here); conditions: animal cells, phospholipid biosynthesis inhibition screen; at 10 µM
# [18] = MELAS cybrid and Rieske KO viability enhancers – cell-based, MELAS cybrids, Rieske KO mouse fibroblasts, CellTiter-Glo, primary screen (AID 1508586;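 active = mean z-score across replicates of 1.96 or higher in either the MELAS or the Rieske mutant cell line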;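 note: z relative to plate mean and SD of compound and empty wells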); conditions: low glucose
# [19] = galactose survival enhancers in mitochondrial complex I cybrids – cell-based, galactose medium, ATP luminescence, primary screen (AID 1645843;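 active = z-score of at least 1.8 in each of two replicates, scored against plate mean and spread of sample wells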;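 note: positive z means more ATP and so rescue of galactose-driven cybrid death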); conditions: complex I mutant cybrid cells, 72 h, stronger effect = higher value
# [20] = measured here: epithelial PC-3E GFP cell survival
# [21] = measured here: mesenchymal TEM4-18 mCherry cell survival
# [22] = stronger effect = lower value, cell number ratio, induced over uninduced
# [23] = measured here: relative caspase fold change +Dox/-Dox
# [24] = measured here: total cells with miR-34 induction, stronger effect = lower value
# [25] = measured here: total cells without miR-34 induction
# [26] = MELAS cybrid survival, CellTiter-Glo 48 h, stronger effect = higher value
# [27] = Rieske KO mouse fibroblast survival, CellTiter-Glo 72 h
smiles,measurement,setting,value
CCCCCCCCCCCCCCCC(=O)OC/C=C(C)/C=C/C=C(C)/C=C/C1=C(C)CCCC1(C)C,inhibition,[1],-19.1%
same,score,[2],1.38
same,rescue above control,[3],3.93
same,cytochrome c release ratio,[4],1.03
same,inhibition of aggregation,[5],46%
same,glutamate uptake change,[6],4.94%
same,inclusion score,[7],2
same,aggregation suppression score,[8],0.6
same,parasite load remaining,[9],174% (inactive) and 50.5% (inactive)
same,viability,[9],86.2% and 95%
same,inhibition,[10],1.58% (inactive)
same,red/green cell ratio (normalised),[11],1.41 (inactive)
same,normalised cell number,[11]; [20],0.95
same,normalised cell number,[11]; [21],1.34
same,fold change,[12]; [22],0.809 (inactive)
same,fold change,[12]; [23],0.861
same,cell count,[12]; [24],9920
same,cell count,[12]; [25],12300
same,remaining NAD,[13],10 nM (inactive)
same,luciferase signal,[14],624 AU (active)
CN(C)CCC(c1ccc(Br)cc1)c1ccccn1 (stereo not given),period change,[15],0.005 h (inactive)
same,survival,[16],1.08 (inactive)
same,inhibition,[10],5% (inactive)
same,red/green cell ratio (normalised),[11],1.05 (inactive)
same,normalised cell number,[11]; [20],1.13
same,normalised cell number,[11]; [21],1.19
same,outcome,[17],inactive
same,z-score,[18]; [26],-0.114 (inactive) and -0.273 (inactive) and -0.659 (inactive)
same,z-score,[18]; [27],-0.476 and -0.248 and 0.132
same,remaining NAD,[13],10 nM (inactive)
same,luciferase signal,[14],48 AU (inactive)
same,z-score,[19],-0.18 (inactive) and -0.16 (inactive) and 0.035 (inactive)
C=Cc1c(C)/c2[n-]/c1=C\c1[n-]c(c(CC)c1C)/C=c1\[n-]c3c(c1C)C(=O)C(C(=O)[O-])C=3c1[n-]c(c(C)c1CCC(=O)[O-])\C=2.[Cu].[Na+].[Na+] (stereo not given),parasite load remaining,[9],101% (inactive) and 38.1% (inactive)
same,viability,[9],71.3% and 170%
same,inhibition,[10],37.8% (active)
same,red/green cell ratio (normalised),[11],0.85 (inactive)
same,normalised cell number,[11]; [20],1.03
same,normalised cell number,[11]; [21],0.87
same,fold change,[12]; [22],0.937 (inactive)
same,fold change,[12]; [23],2.82
same,cell count,[12]; [24],11500
same,cell count,[12]; [25],12300
CC(=O)Oc1cccc(C(=O)O)c1OC(C)=O,inhibition,[10],0.748% (inactive)
same,red/green cell ratio (normalised),[11],0.81 (inactive)
same,normalised cell number,[11]; [20],1.05
same,normalised cell number,[11]; [21],0.86
same,remaining NAD,[13],10 nM (inactive)
CN1CC(=O)N=C1N,inhibition,[1],-27.2%
same,score,[2],1.33
same,rescue above control,[3],-3.62
same,cytochrome c release ratio,[4],0.51
same,inhibition of aggregation,[5],97.4%
same,glutamate uptake change,[6],32%
same,inclusion score,[7],2
same,aggregation suppression score,[8],1.7
same,inhibition,[10],10.8% (inactive)
same,red/green cell ratio (normalised),[11],1.04 (inactive)
same,normalised cell number,[11]; [20],0.96
same,normalised cell number,[11]; [21],1
same,remaining NAD,[13],10 nM (inactive)
same,luciferase signal,[14],68 AU (inactive)
CC(C(=O)O)c1cccc(Oc2ccccc2)c1 (stereo not given),inhibition,[1],-4.11%
same,score,[2],0.02
same,rescue above control,[3],4.41
same,cytochrome c release ratio,[4],0.68
same,inhibition of aggregation,[5],72.7%
same,glutamate uptake change,[6],5.16%
same,inclusion score,[7],2
same,aggregation suppression score,[8],0.0306
same,survival,[16],1.75 (inactive)
same,inhibition,[10],15.8% (inactive)
same,red/green cell ratio (normalised),[11],0.89 (inactive)
same,normalised cell number,[11]; [20],1.13
same,normalised cell number,[11]; [21],1
same,z-score,[18]; [26],-0.0579 (inactive) and -0.205 (inactive) and 0.473 (inactive)
same,z-score,[18]; [27],-0.141 and -0.109 and 0.281
same,remaining NAD,[13],10 nM (inactive)
same,luciferase signal,[14],72 AU (inactive)
same,z-score,[19],0.865 (inactive)
CC[C@H]1OC(=O)C[C@@H](O)[C@H](C)[C@@H](O[C@@H]2O[C@H](C)[C@@H](O[C@H]3C[C@@](C)(O)[C@@H](O)[C@H](C)O3)[C@H](N(C)C)[C@H]2O)[C@@H](CC=O)C[C@@H](C)C(=O)/C=C/C(C)=C/[C@@H]1CO[C@@H]1O[C@H](C)[C@@H](O)[C@@H](OC)[C@H]1OC,parasite load remaining,[9],131% (inactive) and 58.3% (inactive)
same,viability,[9],85.6% and 145%
same,inhibition,[10],1.55% (inactive)
same,red/green cell ratio (normalised),[11],1.03 (inactive)
same,normalised cell number,[11]; [20],1.05
same,normalised cell number,[11]; [21],1.08
same,fold change,[12]; [22],0.905 (inactive)
same,fold change,[12]; [23],5.16
same,cell count,[12]; [24],12000
same,cell count,[12]; [25],13200
same,remaining NAD,[13],10 nM (inactive)
same,luciferase signal,[14],16 AU (inactive)
CCCCC(=O)Oc1ccccc1C(=O)O,inhibition,[10],18.3% (inactive)
same,red/green cell ratio (normalised),[11],0.89 (inactive)
same,normalised cell number,[11]; [20],1.25
same,normalised cell number,[11]; [21],1.11
same,fold change,[12]; [22],0.935 (inactive)
same,fold change,[12]; [23],0.938
same,cell count,[12]; [24],5290
same,cell count,[12]; [25],5650
same,luciferase signal,[14],56 AU (inactive)
Cn1nnnc1SCC1=C(C(=O)O)N2C(=O)C(NC(=O)C(OC=O)c3ccccc3)C2SC1 (stereo not given),inhibition,[1],20.1%
same,score,[2],1.46
same,rescue above control,[3],-9.96
same,cytochrome c release ratio,[4],1.54
same,inhibition of aggregation,[5],91.6%
same,glutamate uptake change,[6],-5.89%
same,inclusion score,[7],2
same,aggregation suppression score,[8],1.26
same,parasite load remaining,[9],85.6% (inactive) and 51.5% (inactive)
same,viability,[9],73.8% and 102%
same,inhibition,[10],0.99% (inactive)
same,red/green cell ratio (normalised),[11],0.82 (inactive)
same,normalised cell number,[11]; [20],1.29
same,normalised cell number,[11]; [21],1.06
same,fold change,[12]; [22],0.922 (inactive)
same,fold change,[12]; [23],2.94
same,cell count,[12]; [24],11600
same,cell count,[12]; [25],12600
CCN(CC)Cc1ccc(Nc2ccnc3cc(Cl)ccc23)cc1O,inhibition,[1],-50.2%
same,score,[2],1.49
same,rescue above control,[3],8.25
same,cytochrome c release ratio,[4],0.74
same,inhibition of aggregation,[5],65.5%
same,glutamate uptake change,[6],1.51%
same,aggregation suppression score,[8],1.68
same,parasite load remaining,[9],-0.345% (active) and 0.905% (inactive)
same,viability,[9],63% and 59.3%
same,inhibition,[10],4.92% (inactive)
same,red/green cell ratio (normalised),[11],0.8 (inactive)
same,normalised cell number,[11]; [20],1.14
same,normalised cell number,[11]; [21],0.91
same,fold change,[12]; [22],0.936 (inactive)
same,fold change,[12]; [23],0.896
same,cell count,[12]; [24],8520
same,cell count,[12]; [25],9100
